Here are results for 26 compounds from PubChem BioAssay (EPA / NIEHS).

Each structure is given as a SMILES string. Results filed as inconclusive are left out. Activity calls are given as the source filed them. How the source made its calls, unless noted: active means hit-call score of the fitted dose curve at least 0.9, where 1 is the maximum; inconclusive means response in the unintended direction; inactive means score below 0.9.

Test [1] concerns the target Glucocorticoid receptor (Homo sapiens) (UniProt P04150). Description: ATG_GR_TRANS: Attagene TRANS-FACTORIAL HepG2 Assay for human Glucocorticoid Receptor (GR) (AID 2282978).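 Further: activators score as hits since higher reporter transcript over DMSO is fitted.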 The settings on record: HepG2 Attagene TRANS GR reporter, mRNA transcription. The gist of the method: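 After 24 h incubation with test chemical, transfected HepG2 cells were lysed for RNA; reporter cDNA was amplified, FAM-labelled, HpaI-digested and sized on a capillary analyser. Signal gain relative to DMSO was scored.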

The target in test [2] is Bile acid receptor (Homo sapiens) (UniProt Q96RI1). Put plainly: ATG_FXR_TRANS: Attagene TRANS-FACTORIAL HepG2 Assay for Farnesoid X Receptor (FXR) (AID 2282979).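 Further: hits raise reporter mRNA above DMSO so AC50 marks FXR activation.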 To be noted: HepG2 Attagene TRANS FXR-GAL4 reporter transcription. The gist of the method: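 HepG2 cells transiently transfected with reporter constructs in which a chimeric FXR-GAL4 protein drives a GAL4-UAS reporter; 24 h compound exposure. Reporter mRNA measured by RT-PCR, FAM labelling, HpaI digestion and capillary electrophoresis; gain-of-signal versus DMSO.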

Test [3] concerns the target Oxysterols receptor LXR-alpha (Homo sapiens) (UniProt Q13133). Description: ATG_LXRa_TRANS: Attagene TRANS-FACTORIAL HepG2 Assay for human Liver X Receptor alpha (LXRa) (AID 2282980). To be noted: HepG2 Attagene TRANS reporter, LXRa transactivation. The gist of the method:
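HepG2 cells were transiently transfected with multiplexed reporter units driven by chimeric LXRa–GAL4 fusion proteins, then dosed for 24 h. Reporter mRNA was quantified by RT-PCR, fluorescent labelling and capillary electrophoresis; gain of signal fitted against DMSO baseline.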

Test [4] has as its target Oxysterols receptor LXR-beta (Homo sapiens) (UniProt P55055). Description: ATG_LXRb_TRANS: Attagene TRANS-FACTORIAL HepG2 Assay for human Liver X Receptor beta (LXRb) (AID 2282981). The settings on record: HepG2 Attagene TRANS GAL4-LXRb reporter, mRNA. The gist of the method: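 HepG2 cells transiently transfected with GAL4-UAS reporter units for chimeric NR-Gal4 proteins, dosed for 24 h. Reporter transcripts measured by RT-PCR and capillary electrophoresis; gain-of-signal fitting relative to DMSO.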

Test [5] is described as follows: ATG_M_06_TRANS: Attagene TRANS-FACTORIAL HepG2 Assay for M06 Transcription Factor (Internal Marker) (AID 2282983).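 Further: reporter transcript level by RT-PCR then capillary electrophoresis fluorescence.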 The settings on record: HepG2 Attagene TRANS M06 internal marker reporter. The procedure, abridged: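 HepG2 cells transiently transfected with multiplexed GAL4-UAS reporter transcription units; after 24 h compound exposure, reporter mRNA measured by RT-PCR, FAM-labelled primer extension, HpaI digestion and capillary electrophoresis. Gain-of-signal fitted versus DMSO baseline; background control readout.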

Test [6] in a line: ATG_M_32_TRANS: Attagene TRANS-FACTORIAL HepG2 Assay for M32 Transcription Factor (Internal Marker) (AID 2282984). The settings on record: HepG2 Attagene TRANS M32 internal marker reporter. The gist of the method:
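HepG2 cells transiently transfected with GAL4-UAS reporter units, dosed for 24 hours. Reporter mRNA quantified by RT-PCR, 6-FAM labelling, HpaI digestion and capillary electrophoresis; internal-marker signal fitted upward relative to DMSO.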

In test [7] the target is Nuclear receptor subfamily 4 group A member 2 (Homo sapiens) (UniProt P43354). Description: ATG_NURR1_TRANS: Attagene TRANS-FACTORIAL HepG2 Assay for human Nuclear Receptor Related Protein 1 (NURR1) (AID 2282985). To be noted: HepG2 Attagene TRANS reporter, mRNA readout. The procedure, abridged: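 HepG2 cells transiently transfected with NURR1-Gal4 chimera and GAL4-UAS reporter units; after 24 hr compound exposure, reporter mRNA quantified by RT-PCR and capillary electrophoresis; gain of signal fitted against DMSO.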

The target in test [8] is Transcriptional activator Myb (Homo sapiens) (UniProt P10242). Put plainly: ATG_Myb_CIS: Attagene CIS-FACTORIAL HepG2 Assay for human Myeloblastosis (Myb) Proto-Oncogene Transcription Factor (AID 2282986; active means hit-call score of the fitted dose curve at least 0.9, where 1 is the maximum; inactive means score below 0.9). The settings on record: HepG2 Attagene CIS-FACTORIAL Myb reporter transcription; actives raise or lower the signal. The procedure, abridged: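 After 24 h of compound dosing, total RNA from transfected HepG2 cells is reverse-transcribed and the reporter sequences amplified, labeled and separated by capillary electrophoresis. Values come from bidirectional fitting against DMSO.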

Test [9] deals with Nuclear respiratory factor 1 (Homo sapiens) (UniProt Q16656). Put plainly: ATG_NRF1_CIS: Attagene CIS-FACTORIAL HepG2 Assay for human Nuclear Respiratory Factor 1 (NRF1) Orphan Gene (AID 2282987; active means hit-call score of the fitted dose curve at least 0.9, where 1 is the maximum; inactive means score below 0.9). The settings on record: HepG2 NRF1 cis-element reporter, Attagene multiplex; actives raise or lower the signal. The gist of the method:
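Measured: fluorescent reporter-specific RT-PCR products from transfected HepG2 cells, separated by capillary electrophoresis. Exposure lasted 24 h. Analysis used bidirectional curve fitting with DMSO as negative control.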

Test [10] addresses Hepatocyte nuclear factor 4-alpha (Homo sapiens) (UniProt P41235). Put plainly: ATG_HNF4a_TRANS: Attagene TRANS-FACTORIAL HepG2 Assay for human Hepatocyte Nuclear Factor 4 alpha (HNF4a) (AID 2282982). To be noted: HepG2 HNF4a transactivation reporter, mRNA readout. The procedure, abridged: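 HepG2 cells transiently transfected with HNF4a-Gal4 chimera and GAL4-UAS reporter units, dosed for 24 h. Reporter mRNA measured by RT-PCR, fluorescent primer extension and capillary electrophoresis; gain-of-signal fitted relative to DMSO.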

Glucocorticoid receptor (Homo sapiens), sequence (P04150 whole entry, looked up): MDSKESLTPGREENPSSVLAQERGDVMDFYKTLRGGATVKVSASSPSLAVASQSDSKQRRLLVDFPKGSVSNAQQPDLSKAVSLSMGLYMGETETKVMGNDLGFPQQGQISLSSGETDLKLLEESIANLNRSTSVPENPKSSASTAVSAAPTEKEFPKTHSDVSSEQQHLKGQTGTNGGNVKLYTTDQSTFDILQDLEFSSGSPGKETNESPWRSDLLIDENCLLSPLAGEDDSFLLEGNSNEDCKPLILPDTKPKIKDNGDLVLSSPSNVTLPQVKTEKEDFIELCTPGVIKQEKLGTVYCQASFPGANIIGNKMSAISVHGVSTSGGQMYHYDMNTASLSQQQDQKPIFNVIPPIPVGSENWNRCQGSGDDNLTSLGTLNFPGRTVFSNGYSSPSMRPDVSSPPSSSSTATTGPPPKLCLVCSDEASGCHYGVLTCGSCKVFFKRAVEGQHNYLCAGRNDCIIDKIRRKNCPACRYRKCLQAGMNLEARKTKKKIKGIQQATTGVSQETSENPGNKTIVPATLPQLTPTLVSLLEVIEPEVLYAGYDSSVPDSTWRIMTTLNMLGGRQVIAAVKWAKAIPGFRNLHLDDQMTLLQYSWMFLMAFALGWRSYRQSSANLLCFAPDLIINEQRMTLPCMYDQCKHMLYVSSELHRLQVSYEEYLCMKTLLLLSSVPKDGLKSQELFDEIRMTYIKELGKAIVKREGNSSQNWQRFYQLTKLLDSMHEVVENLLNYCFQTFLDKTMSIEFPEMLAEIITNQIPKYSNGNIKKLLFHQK
Bile acid receptor (Homo sapiens), sequence (Q96RI1 whole entry, looked up, the tested form may be a part): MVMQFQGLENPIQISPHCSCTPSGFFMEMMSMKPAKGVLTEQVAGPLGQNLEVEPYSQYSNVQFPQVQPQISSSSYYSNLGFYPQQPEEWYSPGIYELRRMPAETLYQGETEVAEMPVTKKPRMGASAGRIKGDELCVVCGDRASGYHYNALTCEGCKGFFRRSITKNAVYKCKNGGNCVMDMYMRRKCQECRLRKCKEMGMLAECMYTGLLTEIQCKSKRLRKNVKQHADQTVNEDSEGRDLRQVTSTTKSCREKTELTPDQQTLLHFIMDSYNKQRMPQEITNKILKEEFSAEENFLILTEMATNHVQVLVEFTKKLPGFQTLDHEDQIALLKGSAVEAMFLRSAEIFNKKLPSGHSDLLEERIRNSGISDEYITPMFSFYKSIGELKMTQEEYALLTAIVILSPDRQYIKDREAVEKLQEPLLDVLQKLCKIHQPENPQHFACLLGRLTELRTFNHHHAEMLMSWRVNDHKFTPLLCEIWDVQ
Transcriptional activator Myb (Homo sapiens), sequence (P10242 whole entry, looked up): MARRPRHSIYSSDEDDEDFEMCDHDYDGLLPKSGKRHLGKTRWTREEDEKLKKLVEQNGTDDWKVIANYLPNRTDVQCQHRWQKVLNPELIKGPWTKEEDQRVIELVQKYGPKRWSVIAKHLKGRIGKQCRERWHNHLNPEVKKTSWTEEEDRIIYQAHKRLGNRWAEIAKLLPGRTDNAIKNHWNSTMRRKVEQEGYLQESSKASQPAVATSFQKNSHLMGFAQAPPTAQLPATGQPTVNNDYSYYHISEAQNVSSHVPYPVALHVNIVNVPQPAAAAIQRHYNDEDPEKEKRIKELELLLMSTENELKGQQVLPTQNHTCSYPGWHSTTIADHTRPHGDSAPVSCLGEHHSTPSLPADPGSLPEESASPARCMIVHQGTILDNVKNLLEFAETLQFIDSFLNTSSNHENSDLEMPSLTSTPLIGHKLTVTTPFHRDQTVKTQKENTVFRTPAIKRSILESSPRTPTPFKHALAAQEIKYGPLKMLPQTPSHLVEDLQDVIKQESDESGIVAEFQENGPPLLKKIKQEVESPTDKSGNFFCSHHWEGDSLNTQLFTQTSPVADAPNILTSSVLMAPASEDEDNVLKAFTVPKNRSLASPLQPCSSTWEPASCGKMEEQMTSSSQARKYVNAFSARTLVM
Oxysterols receptor LXR-alpha (Homo sapiens), sequence (Q13133 whole entry, looked up, the tested form may be a part): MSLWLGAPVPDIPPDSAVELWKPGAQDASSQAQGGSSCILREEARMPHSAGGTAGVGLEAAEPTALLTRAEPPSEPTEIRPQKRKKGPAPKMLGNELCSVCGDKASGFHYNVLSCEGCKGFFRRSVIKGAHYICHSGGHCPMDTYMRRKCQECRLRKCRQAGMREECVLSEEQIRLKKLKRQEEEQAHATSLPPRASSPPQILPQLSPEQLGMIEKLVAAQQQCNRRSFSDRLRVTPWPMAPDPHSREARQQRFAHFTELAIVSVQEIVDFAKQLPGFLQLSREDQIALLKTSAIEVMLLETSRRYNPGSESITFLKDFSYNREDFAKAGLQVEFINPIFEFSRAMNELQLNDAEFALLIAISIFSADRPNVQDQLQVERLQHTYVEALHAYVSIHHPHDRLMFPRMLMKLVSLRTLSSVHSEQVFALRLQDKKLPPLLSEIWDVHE
Nuclear respiratory factor 1 (Homo sapiens), sequence (Q16656 whole entry, looked up): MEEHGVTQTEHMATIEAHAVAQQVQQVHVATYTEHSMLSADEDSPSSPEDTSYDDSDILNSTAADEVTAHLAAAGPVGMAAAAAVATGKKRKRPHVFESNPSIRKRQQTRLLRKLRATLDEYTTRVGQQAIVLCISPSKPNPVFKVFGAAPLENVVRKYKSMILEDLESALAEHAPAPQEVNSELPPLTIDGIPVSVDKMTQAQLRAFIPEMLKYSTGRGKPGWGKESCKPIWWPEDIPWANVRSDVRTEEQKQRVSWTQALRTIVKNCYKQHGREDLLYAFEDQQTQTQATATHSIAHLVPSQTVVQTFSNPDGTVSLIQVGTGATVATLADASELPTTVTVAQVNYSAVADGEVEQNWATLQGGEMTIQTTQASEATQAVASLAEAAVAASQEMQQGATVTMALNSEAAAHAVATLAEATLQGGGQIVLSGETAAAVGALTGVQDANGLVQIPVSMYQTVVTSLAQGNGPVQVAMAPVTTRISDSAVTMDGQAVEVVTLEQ
Nuclear receptor subfamily 4 group A member 2 (Homo sapiens), sequence (P43354 whole entry, looked up, the tested form may be a part): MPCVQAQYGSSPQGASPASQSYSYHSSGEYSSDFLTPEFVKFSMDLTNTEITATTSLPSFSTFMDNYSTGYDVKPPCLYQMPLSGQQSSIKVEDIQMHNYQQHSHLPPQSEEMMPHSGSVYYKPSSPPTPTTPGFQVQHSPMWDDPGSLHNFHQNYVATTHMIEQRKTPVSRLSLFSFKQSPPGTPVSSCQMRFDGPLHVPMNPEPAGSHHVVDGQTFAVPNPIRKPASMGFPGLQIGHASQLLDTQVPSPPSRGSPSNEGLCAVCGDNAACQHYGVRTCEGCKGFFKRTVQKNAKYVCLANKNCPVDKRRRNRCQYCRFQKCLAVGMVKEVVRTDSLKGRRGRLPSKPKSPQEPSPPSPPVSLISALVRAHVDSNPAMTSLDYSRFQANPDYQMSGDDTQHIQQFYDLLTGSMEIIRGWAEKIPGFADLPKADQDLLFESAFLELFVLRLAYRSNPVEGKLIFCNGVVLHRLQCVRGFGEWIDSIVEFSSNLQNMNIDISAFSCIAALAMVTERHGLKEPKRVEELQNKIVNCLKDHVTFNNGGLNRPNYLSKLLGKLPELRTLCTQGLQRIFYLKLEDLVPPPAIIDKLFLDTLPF
Hepatocyte nuclear factor 4-alpha (Homo sapiens), sequence (P41235 whole entry, looked up, the tested form may be a part): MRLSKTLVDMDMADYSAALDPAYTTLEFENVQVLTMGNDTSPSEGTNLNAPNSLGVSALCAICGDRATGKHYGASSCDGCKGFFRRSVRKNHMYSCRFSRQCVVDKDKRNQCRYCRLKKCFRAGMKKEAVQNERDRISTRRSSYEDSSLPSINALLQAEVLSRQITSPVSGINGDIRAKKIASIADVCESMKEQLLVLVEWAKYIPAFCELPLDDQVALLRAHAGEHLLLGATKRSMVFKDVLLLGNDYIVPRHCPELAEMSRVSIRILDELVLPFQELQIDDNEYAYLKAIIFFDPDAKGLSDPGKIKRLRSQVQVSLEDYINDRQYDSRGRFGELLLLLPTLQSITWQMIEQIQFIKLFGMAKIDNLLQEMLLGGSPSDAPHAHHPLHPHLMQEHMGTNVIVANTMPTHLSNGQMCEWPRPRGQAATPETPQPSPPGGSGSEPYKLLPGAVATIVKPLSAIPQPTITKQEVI
Oxysterols receptor LXR-beta (Homo sapiens), sequence (P55055 whole entry, looked up, the tested form may be a part): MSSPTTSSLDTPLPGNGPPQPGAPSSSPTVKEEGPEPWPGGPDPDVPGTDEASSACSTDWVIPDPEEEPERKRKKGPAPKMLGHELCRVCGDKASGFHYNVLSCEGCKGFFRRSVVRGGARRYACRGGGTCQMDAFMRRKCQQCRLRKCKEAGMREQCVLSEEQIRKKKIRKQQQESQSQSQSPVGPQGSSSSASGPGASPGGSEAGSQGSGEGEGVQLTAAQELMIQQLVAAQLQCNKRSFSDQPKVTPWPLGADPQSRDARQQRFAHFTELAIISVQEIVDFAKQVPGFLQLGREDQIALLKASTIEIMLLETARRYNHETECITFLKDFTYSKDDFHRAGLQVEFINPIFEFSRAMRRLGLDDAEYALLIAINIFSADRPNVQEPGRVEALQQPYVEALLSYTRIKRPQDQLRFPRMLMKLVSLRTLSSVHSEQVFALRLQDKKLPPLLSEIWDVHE

Consider `CCCCCCCC/C=C\CCCCCCCC(=O)O`, for which the outcome in test [1], in test [2], in [3], in [4], in test [5] and in test [6] was inactive. The outcome in [7], in [8] and in test [9] was inactive.

Consider `CCCCCCOC(=O)C(C)CC` (stereo not given), for which the call in [1], in test [2], in test [3], in test [6], in test [8] and in [9] was inactive.

As to `C=CC(=O)OCC(Br)CBr` (stereo not given), the outcome in test [1], in test [2], in [6], in test [7], in test [8] and in test [9] was inactive.

On to `c1ccc(CCCc2ccncc2)cc1`, for which the outcome in [1], in [2], in [4], in test [5], in test [6] and in test [7] was inactive. The outcome in [8] and in test [9] was inactive.

Regarding `CCCCNc1ccc(NCCCC)c2c1C(=O)c1ccccc1C2=O`, the compound was classed as inactive in [1], in test [2], in test [3], in test [10], in test [5] and in [6]. Besides, the outcome in test [8] and in test [9] was inactive.

For the compound `CCOC(F)(F)C(F)(F)C(F)(F)C(F)(F)F`, the result in test [1], in test [2], in test [3], in test [5], in test [6] and in test [7] was inactive. The call in test [8] and in test [9] was inactive.

`Nc1ccc(Cl)cc1Cl`: the result in [1], in [2], in test [4], in test [5], in test [6] and in [8] was inactive. Also, in test [9], the compound was called inactive.

`C=C[C@](C)(O)CC[C@@H]1[C@@]2(C)CCCC(C)(C)[C@@H]2CC[C@@]1(C)O`: the compound was called inactive in [1], in [2], in test [3], in test [6], in test [7] and in [8]. In test [9], the compound was called inactive.

Take `Cc1ccc(C2OC[C@@H]3OC(c4ccc(C)cc4)O[C@H]([C@H](O)CO)[C@@H]3O2)cc1` (stereo not given in full): the call in test [1], in test [2], in [3], in test [4], in [10] and in test [5] was inactive. The result in test [6], in test [7], in [8] and in [9] was inactive.

On to `CCCCCC/C=C\CCCCCCCC(=O)O`, for which the compound was classed as inactive in [1], in test [2], in test [10], in [7], in test [8] and in test [9].

In the case of `CCCCCCCCCCc1ccccc1`, the result in test [1], in test [2], in [4], in test [5], in test [6] and in test [7] was inactive. Moreover, the call in test [8] and in test [9] was inactive.

With `O=P(O)(O)Oc1ccccc1`, the compound was classed as inactive in test [1], in [2], in [4], in test [10], in test [5] and in test [8]. Moreover, the outcome in [9] was inactive.

Take `O=[N+]([O-])C1(Br)COCOC1`: the outcome in [1], in test [2], in test [3], in test [4], in test [5] and in test [6] was inactive. Besides, the outcome in [7], in test [8] and in [9] was inactive.

Take `c1ccc2c(c1)ccc1cc3c(ccc4ccccc43)cc12`: the outcome in test [1], in [2], in test [3], in test [4], in test [10] and in test [6] was inactive. The compound was called inactive in test [7], in [8] and in test [9].

What is called AC50 is the concentration giving half of the maximal activity seen. `CC(=O)[C@@]1(O)CC[C@H]2[C@@H]3C[C@H](C)C4=CC(=O)C=C[C@]4(C)[C@@]3(F)[C@@H](O)C[C@@]21C`: the AC50 in [1] was 0.221 µM (active). For the same compound, the result in [2], in test [3], in test [4], in test [8] and in test [9] was inactive.

In the case of `Nc1nc2ccccc2[nH]1`, the compound was classed as inactive in test [1], in test [2], in test [3], in [4], in [10] and in test [6]. The outcome in [7], in test [8] and in test [9] was inactive.

Turning to `Nc1ccc(Oc2ccc(N)c(N)c2)cc1`, the outcome in test [1], in test [2], in test [3], in [6], in [7] and in [8] was inactive. In addition, the result in test [9] was inactive.

For the compound `O=S(=O)(O)c1ccccc1C=Cc1ccc(-c2ccc(C=Cc3ccccc3S(=O)(=O)O)cc2)cc1`, the result in test [1], in test [2], in test [3], in test [6] and in [9] was inactive.

For the compound `CCN(CCC#N)c1ccc(N=Nc2c(Cl)cc([N+](=O)[O-])cc2Cl)cc1`, the outcome in test [1], in test [2], in [3], in [4], in test [10] and in test [5] was inactive. Moreover, the compound was called inactive in test [7], in test [8] and in test [9].

Consider `Oc1ccc(Cl)cc1Cc1cc(Cl)ccc1O`, for which the outcome in test [1], in test [2], in test [3], in [4], in [10] and in test [5] was inactive. The call in test [8] and in test [9] was inactive.

As to `CC=CCO`, the outcome in test [1], in [2], in test [10], in test [5], in test [6] and in test [8] was inactive. The compound was classed as inactive in [9].

For the compound `O=C(O)CC(C(=O)O)C(CC(=O)O)C(=O)O` (stereo not given), the result in [1], in [2], in [4], in test [5], in test [6] and in [8] was inactive. The outcome in [9] was inactive.

For `O=C(Nc1cccc(C(F)(F)F)c1)c1cc(Br)cc(Br)c1O`, the result in test [1], in test [2], in [10], in [5], in [6] and in test [7] was inactive. The AC50 in test [9] is 172 µM (active).

For `Cc1cnc(NC(=O)C2=C(O)c3ccccc3S(=O)(=O)N2C)s1`, the call in test [1], in test [2], in test [3], in test [5], in test [6] and in [7] was inactive. Also, the call in [8] and in test [9] was inactive.

As for `COc1ccc(-c2coc3cc(O)ccc3c2=O)cc1`, the compound was classed as inactive in test [1], in [3], in [4], in test [10], in [5] and in test [6]. The result in [7], in test [8] and in test [9] was inactive.

Consider `C=C1[C@H]2CC[C@@H]3[C@H]2C(C)(C)CCC[C@]13C`, for which the call in [1], in test [2], in test [10], in [5] and in [9] was inactive.
